The structures appear in SMILES notation. About 83,000 compounds went through this panel and 20% of them were active in at least one assay; those are over-represented in the sample as a whole.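 For each line, cells grew in 96-well plates with the test compound present at a single concentration for 48 hours.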 Calls of active or inactive are those of the source.

The test system of the assay is OVCAR-3 ovarian. Put plainly: NCI-60 one-dose screen, 48 h (100 = growth as untreated, 0 = no growth, -100 = all killed). To be noted: 10 µM unless noted. The procedure: Growth inhibition of the OVCAR-3 human tumor cell line is measured as a screen for anti-cancer activity. Cells are grown in 96 well plates and exposed to the test compound for 48 hours. Compounds are tested at a single concentration, which is 10^-5 M for most compounds. The reported endpoint is percent growth (GI% or GIPRCNT), where numbers from 0 - 100% represent growth inhibition, and numbers from -100% - 0 represent cell death. For example, a value of 40 represents 60% growth inhibition. A value of 0 means no net growth occurred over the course of the experiment. A value of -40 indicates 40% of cells at the beginning of the experiment died by the end of the experiment. A value of -100 means all cells are dead at the end of the experiment.
NCI-60 Human Tumor Cell Lines Screen was performed using the standard one-dose NCI protocol, which is described in more detail at https://dtp.cancer.gov/discovery_development/nci-60/default.htm.
Compounds with GIPRCNT values below 10 were considered active. Activity score was based on GIPRCNT using the following formula: […]
Score is 0 for GIPRCNT values of 100 or above, 50 for GIPRCNT values of 0, and 100 for GIPRCNT values of -100.
Turning to `CC(C)(O)c1cncc(-c2ccc3ncnc(N4CCc5cc(F)c(Cl)cc54)c3c2)c1`, the growth is 5.16% (active). For `COC1CCN(Cc2ccc3c(NNC(=O)c4cnccn4)nc4cc(F)ccc4n23)C1` (stereo not given) the value was 5.16% (active); for `COc1cc(-c2nc3ccc(-c4nnc(SCC(=O)Nc5ccc(C(=O)/C=C/c6ccc(Cl)cc6)cc5)o4)cc3[nH]2)cc(OC)c1OC`, 97.9% (inactive).

Regarding `Nc1c(C(=O)Nc2ccc(C(F)(F)F)cc2)sc2nc(-c3cnccn3)cc(-c3cccs3)c12`, the growth was 96% (inactive). With `C[C@@H]1CN(c2ccc3ncc(C#Cc4cncc(C(=O)Nc5ccc(CN6CCN(C)CC6)c(C(F)(F)F)c5)c4)n3n2)C[C@H](C)O1` the figure was -48.3% (active). For `CN1C(=S)N(C)C2C1NN=C1SC(c3ccccc3)=CC(=O)N12` (stereo not given) the value was 107% (inactive). `COC(=O)C1CCCN(S(=O)(=O)/N=C2\NC(=O)NC2=C(Cl)Cl)C1` (stereo not given): the growth is 122% (inactive). For `COc1ccc(COc2ccc(/C=C3/C(=O)Nc4cc(Cl)ccc43)cc2)cc1` the value was 102% (inactive); for `CN(C)CCCOc1c2ccc(Cl)cc2nc2c1oc1ccccc12`, -10.4% (active); for `COc1cc2nc(-c3ccc(C(F)(F)F)cc3)cc(OCCCNCC3CCCO3)c2cc1OC` (stereo not given), 65.4% (inactive).

Take `OC1CCN(CCCOc2c3ccc(Cl)cc3nc3c2oc2ccccc23)CC1`: the growth was 0.661% (active). For `COc1ccc(C(=O)/C=C/c2ccc(OCc3ccc(C)cc3)c(OC)c2)cc1OC` the value was 76.8% (inactive).

On to `O=C(CCN1C(=O)/C(=C/c2ccccc2)SC1=S)N1CCOCC1`, for which the growth is 110% (inactive). With `Cc1cc(C(=O)Nc2sc3c(c2C(N)=O)CCC(=O)C3)ccc1OCCN1CCCCC1` the figure was 97.7% (inactive); with `COc1ccc(NC2=C(Cl)C(=O)C(C)=C(C)C2=O)cc1OC`, 95.6% (inactive). With `O=C(Nc1nc2ccc(O)cc2s1)c1cccc(C(F)(F)F)c1` the figure was 67.2% (inactive); with `C=CCn1c(SCC(=O)c2ccccc2)nnc1-c1c[nH]c2ccccc12`, 115% (inactive); with `Nc1cc(-c2c[nH]c3ccccc23)nc2cc(-c3c[nH]c4ccccc34)nn12`, 92.4% (inactive).

Regarding `CC1=C(C)C(=O)C(Nc2cccc(C(F)(F)F)c2)=C(Cl)C1=O`, the growth is 70.4% (inactive).

With `CCN1C(=S)N(c2ccccc2)C2NC(=O)N(/N=C/C=C/c3ccccc3OC)C21` (stereo not given), the growth is 93.9% (inactive). With `CN(C)CCCNc1c2ccc(Cl)cc2nc2c1oc1ccc(Cl)cc12` the figure was -52.6% (active). For `C/C(=N/NC(N)=S)c1ccc(Nc2nc(SCC(C)C)nc(-c3ccc(F)cc3)c2C#N)cc1` the value was -19.5% (active); for `N#Cc1c(-c2ccc(Cl)cc2)nc(SCc2ccc([N+](=O)[O-])cc2)nc1N1CCNCC1`, -32.6% (active).

Turning to `COc1ccc(-n2c(SCC(=O)Nc3ccc(-c4nc5ccccc5[nH]4)cc3)nc3ccccc3c2=O)cc1`, the growth was -34.8% (active). For `O=C(Oc1ccc2ccc(=O)oc2c1)c1ccc(Cl)cc1` the value was 118% (inactive); for `CN1C(=O)N(c2ccccc2)C2N=C(N/N=C/c3ccccc3)SC21` (stereo not given), 13.2% (inactive); for `O=C(N/N=C/c1ccc(Cl)s1)c1[nH]c2ccc(Br)cc2c1-c1ccccc1`, 20.8% (inactive).

On to `COc1cc(OC)c(C2C(Cl)C(=O)N2Nc2ncnc3ccccc23)cc1OC` (stereo not given), for which the growth is 116% (inactive). With `CC(C)(C)Nc1nc2c(OCCc3ccccc3)cccn2c1-c1ccc(Cl)cc1` the figure was 6.36% (active); with `O=C(c1ccc(O)cc1)C1[C@H](c2ccc(Cl)cc2)[C@@H](c2ccccc2)NC12C(=O)Nc1ccc(Cl)cc12` (stereo not given in full), 33.1% (inactive). For `COc1cc2nc(-c3ccc(C)cc3)cc(OCCCNCC3CCCO3)c2cc1OC` (stereo not given) the value was 101% (inactive); for `Cn1ccnc1C(=O)/C=C/c1ccc(NC(=O)Nc2ccc(Cl)cc2)cc1`, 84.2% (inactive). With `CN(C)CCCOc1c2ccc(Cl)cc2nc2c1oc1ccc(Cl)cc12` the figure was 45.4% (inactive); with `COC(=O)C(Cc1ccccc1)NS(=O)(=O)/N=C1\NC(=O)NC1=C(Cl)Cl` (stereo not given), 110% (inactive); with `CCOc1ccc([C@H]2C(C(=O)c3ccc(Cl)cc3)C3(N[C@@H]2c2ccccc2)C(=O)Nc2ccc(Br)cc23)cc1` (stereo not given in full), -29.5% (active).

Consider `COc1cc(/C=C/C(=O)c2cc(OC)c(OC)c(OC)c2)ccc1OCc1ccccc1`, for which the growth was 26% (inactive). In the case of `O=C(CSc1nc2sc3c(c2c(=O)n1-c1ccc(Cl)cc1)CCCC3)NNC(=O)Nc1cccc(C(F)(F)F)c1`, the growth is 5.17% (active).

In the case of `CSCCC(C(=O)O)N1C(=O)/C(=C/c2ccc(O)c(O)c2)SC1=S` (stereo not given), the growth was 111% (inactive).

Turning to `NC(=O)c1cc(-c2ccc3ncnc(N4CCc5cc(F)c(Cl)cc54)c3c2)cnc1N`, the growth was 1.86% (active). With `CS(=O)(=O)c1ccc(-c2nc3ccccn3c2/C=N/Nc2nc(-c3ccc(Cl)cc3)cs2)cc1` the figure was 124% (inactive).

The values above are taken from PubChem BioAssay (NCI).
